What all share (test): MAPPIT interaction score (arbitrary units); higher = stronger binary interaction signal, active = hit call of the paper
One test deals with CG12307. Conditions: MAPPIT configuration: N-C; pair source set: screen_3.
For a further test, the target named is CG30324. The note with it: MAPPIT configuration: N-C; pair source set: screen_3.
The target of the next test is en. The note with it: MAPPIT configuration: N-C; pair source set: screen_4.
Another test has as its target CG12112. The note with it: MAPPIT configuration: N-N; pair source set: RRS.
For the next test, the target named is CG12155. The note with it: MAPPIT configuration: N-N; pair source set: Lit-BS-16.
Another test deals with Ravus. Conditions: MAPPIT configuration: N-N; pair source set: screen_1.
The target of a further test is CG1246. Conditions: MAPPIT configuration: N-N; pair source set: DPIM.
Another test addresses CG12253. Conditions: MAPPIT configuration: N-C; pair source set: screen_3.
A further test concerns the target Hsp70Aa. The note with it: MAPPIT configuration: N-N; pair source set: Lit-BS-16.
A further test concerns the target CG12343. Conditions: MAPPIT configuration: N-N; pair source set: DPIM.
A further test has as its target CG12268. The note with it: MAPPIT configuration: N-N; pair source set: DPIM.
The target in the next test is mub. The note with it: MAPPIT configuration: N-N; pair source set: DPIM.
A further test addresses CG11983. The note with it: MAPPIT configuration: N-N; pair source set: screen_1.
Another test deals with CG11961. Conditions: MAPPIT configuration: N-N; pair source set: Lit-BS-16.
Another test has as its target CG12607. Conditions: MAPPIT configuration: N-N; pair source set: Lit-BS-16.
The target in a further test is noc. Conditions: MAPPIT configuration: N-N; pair source set: Curagen_high_conf.

Values without a mark were called inactive.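 The calls were made as follows: active = MAPPIT score above the 99th percentile of random reference set scores in the same batch; inactive = at or below it.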
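Also: HEK293T cells with Epo stimulation, STAT-responsive firefly luciferase reporter, fold induction versus unstimulated cells divided by the larger fold induction of two negative controls lacking either bait or prey.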

B1: osk (protein)
chain: MAAVTSEFPSKPISYTSTNTSAKTYYLKSVKKRVTTCFQQLRDKLQSSGSFRKSSSSCLNQIFVRSDFSACGERFRKIFKSARKTELPELWKVPLVAHELTSRQSSQQLQVVARLFSSTQISTKEITYNSNSNTSENNMTIIESNYISVREEYPDIDSEVRAILLSHAQNGITISSIKSEYRKLTGNPFPLHDNVTDFLLTIPNVTAECSESGKRIFNLKASLKNGHLLDMVLNQKERTSDYSSGAPSLENIPRAPPRYWKNPFKRRALSQLNTSPRTVPKITDEKTKDIATRPVSLHQMANEAAESNWCYQDNWKHLNNFYQQASVNAPKMPVPINIYSPDAPEEPINLAPPGHQPSCRTQSQKTEPTENRHLGIFVHPFNGMNIMKRRHEMTPTPTILTSGTYNDSLLTINSDYDAYLLDFPLMGDDFMLYLARMELKCRFRRHERVLQSGLCVSGLTINGARNRLKRVQLPEGTQIIVNIGSVDIMRGKPLVQIEHDFRLLIKEMHNMRLVPILTNLAPLGNYCHDKVLCDKIYRFNKFIRSECCHLKVIDIHSCLINERGVVRFDCFQASPRQVTGSKEPYLFWNKIGRQRVLQVIETSLEY
As for B1, the MAPPIT interaction score was 2.35 in the test with CG12307, 0.362 with CG30324 and 0.844 with en.

B2: Edg78E (protein)
chain: MYKYLFCLALIGCACADNINKDAQIRSFQNDATDAEGNYQYAYETSNGIQIQEAGNANGARGAVAYVSPEGEHISLTYTADEEGYHPVGDHLPTPPPVPAYVLRALEYIRTHPPAPAQKEQQ
Turning to B2, in the test with CG12112, the MAPPIT interaction score was 2.76 (active).

B3: Arr1 (protein)
chain: MVVNFKVFKKCSPNNMITLYMNRRDFVDSVTQVEPIDGIIVLDDEYVRQNRKIFVQLVCNFRYGREDDEMIGLRFQKELTLVSQQVCPPQKQDIQLTKMQERLLKKLGSNAYPFVMQMPPSSPASVVLQQKASDESQPCGVQYFVKIFTGDSDCDRSHRRSTINLGIRKVQYAPTKQGIQPCTVVRKDFLLSPGELELEVTLDKQLYHHGEKISVNICVRNNSNKVVKKIKAMVQQGVDVVLFQNGQFRNTIAFMETSEGCPLNPGSSLQKVMYLVPTLVANCDRAGIAVEGDIKRKDTALASTTLIASQDARDAFGIIVSYAVKVKLFLGALGGELCAELPFILMHPKPSRKAQLEAEGSIEA
Regarding B3, the MAPPIT interaction score was 0.0379 in the test with CG12155 and 0.0915 with Ravus.

B4: Vha68-2 (protein)
chain: MSNLKRFDDEERESKYGRVFAVSGPVVTAEAMSGSAMYELVRVGYYELVGEIIRLEGDMATIQVYEETSGVTVGDPVLRTGKPLSVELGPGIMGSIFDGIQRPLKDINELTESIYIPKGVNVPSLSRVASWEFNPLNVKVGSHITGGDLYGLVHENTLVKHKMIVNPRAKGTVRYIAPSGNYKVDDVVLETEFDGEITKHTMLQVWPVRQPRPVTEKLPANHPLLTGQRVLDSLFPCVQGGTTAIPGAFGCGKTVISQALSKYSNSDVIIYVGCGERGNEMSEVLRDFPELSVEIDGVTESIMKRTALVANTSNMPVAAREASIYTGITLSEYFRDMGYNVSMMADSTSRWAEALREISGRLAEMPADSGYPAYLGARLASFYERAGRVKCLGNPEREGSVSIVGAVSPPGGDFSDPVTSATLGIVQVFWGLDKKLAQRKHFPSINWLISYSKYMRALDDFYDKNFPEFVPLRTKVKEILQEEEDLSEIVQLVGKASLAETDKITLEVAKLLKDDFLQQNSYSSYDRFCPFYKTVGMLRNIIDFYDMARHSVESTAQSENKITWNVIREAMGNIMYQLSSMKFKDPVKDGEAKIKADFEQLHEDLQQAFRNLED
For the molecule B4, in the test with CG1246, the MAPPIT interaction score was -0.102.

B5: Sry-alpha (protein)
chain: MEQLLAQLHTCSELIAEGYSSTGNIGWLNEFCATFLDFASDLKARLPEVAPSGANLDVETIFLCLTQVVTCITHLERTISMEAPHMTRQHFLDRLDWCLRRLLVSLTQLEGNVTPVKNLEDHSFVELMDLALDHLDDYMEKLAQQRNNSLHILEESFTEDTYQLASIVNHIVRHALAFANVAIHSDKKALTALCETLLAECATFHEEAGEPNSGHRKLEALSLERALYALESFLNEALLHLLFVSLIDLENASVEKLKDALQRDPAGAQELISAFDTNMDRIQQIGVLAIAFSQDIKTKTIVRSCLASLESLDACIVPALQLPESTSSAHHAEVLQEHFNQELLIFRNVIHEIIDSCSLINNYLDMLGERIHVQDKSHLKLIVQRGGVVVDHFRLPVNYSGLSEDGKRVHKDLILILRECQAVVNLDVPVDPKRIVKRLKILYSVLAKLRDLICRDNLEPDSSVASEAQVPSSATRTFVRSSRSFGKRHRSFVKQTGNCSVFGPQDSLAESGHSESDLISFQITEILRLD
With B5, the MAPPIT interaction score in the test with CG12253 is 0.332; in the test with Hsp70Aa it was 3.5 (active).

B6: CG8745 (protein)
chain: MPFAHEQLNLVASEQLSKTETIKLRNQHIGQACQLFYRSDPLKIVRGQGQYMFDEEGTRYLDCINNVAHVGHCHPEVVRAGALQMATISTNNRFLHDELVQCARTLTSKMPEPLSVCFFVNSGSEANDLALRLARNFTKRQDVITLDHAYHGHLQSVMEVSPYKFNQPGGEAKPDYVHVAPCPDVYGGKFTDKMYPDADMGALYAQPIEEICQKQLAKGQGVAAFIAESLQSCGGQILPPAGYFQAVYDAVRSAGGVCIADEVQVGFGRVGSHYWAFETQNVIPDIVCVAKPMGNGHPVGAVVTTPEIAQAFHATGVAYFNTYGGNPVSCAIANAVMRVIEEEGLQQKALVLGDYLLEECNRLKQEFECIGDVRGAGLFVGIELVQDRKERIPDKKAAHWVVNRMKQLHRVLVSSDGPNDNVIKLKPPMCFNRENADEFLLGFRECLTAVMQERLASATSAAMAATSGVIATATETLANKTKLFERQDRLIKSV
Turning to B6, in the test with CG12343, the MAPPIT interaction score was 0.219.

B7: mRpL52 (protein)
chain: MLKITKICLASSATSTAQRSIALTAPRAIDQKWRAAKGLPENPNAFGPLTNLPDYTYLDGRPTPLGANQKRRLIKQQEIATRIVELSGELEFAKQRHERLKANAESEKQRLIRSKLKPKGHFLLKK
Consider B7, for which the MAPPIT interaction score in the test with CG12268 was -0.169; with mub, 0.103.

B8: Cdlc2 (protein)
chain: MSDRKAVIKNADMSEEMQQDAVDCATQALEKYNIEKDIAAFIKKEFDKKYNPTWHCIVGRNFGSYVTHETRHFIYFYLGQVAILLFKSG
With B8, the MAPPIT interaction score with CG11983 is 4.18 (active).

B9: Sod3 (protein)
chain: MMQYLVVSLALCATICSAAQTRNMPIQAIAYLIGPVQSDNTQVKGNVTFTQNDCGQNVHVRVQLEGLKEGKHGFHIHEKGDLTNGCISMGAHYNPDKVDHGGPDHEVRHVGDLGNLEANSTGIIDVTYTDQVITLTGKLGIIGRGVVVHELEDDLGLGNHTDSKKTGNAGGRIACGVIGIK
For the molecule B9, the MAPPIT interaction score is -0.0996 in the test with CG11961, 0.262 with CG12607 and 0.249 in the test with noc.

(Values after the supplement of paper PMC10105736.)
